This assay can be described thus: NCI Yeast Anticancer Drug Screen. Data for the mec2-1 strain (AID 157). As to conditions: S. cerevisiae mec2-1 strain, hits give high values. As for the experimental part: Growth inhibition of yeast strains with defined genetic alterations is measured as a screen for potential anti-cancer activity. Selected strains with alterations in DNA damage repair or cell cycle control were exposed to compounds and growth inhibition was measured relative to vehicle treated controls. The strain used in this assay is mec2-1

[1] abbreviates: at 5.0 µM (retest, dose inferred, filed as 0.5).
The mark [2] stands for this setting: at 50.0 µM (retest, dose inferred, filed as 5.0).

The structures appear in SMILES notation. The panel holds about 79,000 compounds, 15% with a hit somewhere; the sample as a whole holds those more often. Values without a mark were called inactive. The source made the active and inactive calls. No stated cut-off is given here; in the data, active means growth inhibition above about 70%; inactive means the rest.

`O=Cn1c2ccccc2c2ccccc21`: the growth inhibition is, setting by setting: (at 1.2 µM) -51%; (at 3.7 µM) -30%; under setting [1], 57%; (at 11.0 µM) -33%; (at 33.0 µM) -23%; under setting [2], 90% (active). The growth inhibition was 44.4% (at 50.0 µM) and 31% (at 100.0 µM).

As for `Oc1ccc(Cc2nccc3cc(O)c(O)cc23)cc1O`, the growth inhibition is, setting by setting: (at 1.2 µM) 21%; (at 3.7 µM) 28%; under setting [1], 46%; (at 11.0 µM) 33%; (at 33.0 µM) 47%; under setting [2], 73% (active). Besides, the growth inhibition reads like this: (at 50.0 µM) -25.4%; (at 100.0 µM) 77% (active).

As to `CCOc1ccc2ccc3cccnc3c2n1`, the growth inhibition runs as follows: (at 1.2 µM) -4%; (at 3.7 µM) -5%; under setting [1], -3%; (at 11.0 µM) 8%; (at 33.0 µM) 13%; under setting [2], 28%. Besides, the growth inhibition reads like this: (at 50.0 µM) 47.2%; (at 100.0 µM) 35%.

On to `COc1ccc2nc3cccc([N+](=O)[O-])c3c(NCCCO)c2c1`, for which the growth inhibition by setting is: (at 1.2 µM) 93% (active); (at 3.7 µM) 96% (active); under setting [1], 97% (active); (at 11.0 µM) 98% (active); (at 33.0 µM) 98% (active); under setting [2], 99% (active). Besides, the growth inhibition runs as follows: (at 50.0 µM) 91% (active); (at 100.0 µM) 96% (active).

For `Cc1cccc[c]1[Sn]([Cl])([S]/C(C#N)=N/N=C/c1ccc(N(C)C)cc1)[c]1ccccc1C`, the growth inhibition was 2% (at 1.2 µM); -1% (at 3.7 µM); 9% under setting [1]; 8% (at 11.0 µM); 51% (at 33.0 µM); 90% (active) under setting [2]. Also, the growth inhibition was 98.2% (active) (at 50.0 µM) and 93% (active) (at 100.0 µM).
